ALDH1A1 inh = inhibitors of human aldehyde dehydrogenase 1A1. Purified ALDH1A1, NADH fluorescence, propionaldehyde substrate. hit rate 7.3% among 220,000. Potency, µM (series often up to 75.3 µM), inactives show at the top dose activity, negative = inhibition, usual class: inhibitors; active = well fitted inhibition curve with a large enough effect, not every such curve was filed as active; inconclusive = small, poorly fitted or top-dose-only effect, or another doubt; inactive = no such curve, though single readings can be large or run the other way;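 note: potency is the fitted concentration of half-maximal effect; plate controls were no enzyme wells and a reference inhibitor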
Target sequence (P00352 whole entry, looked up): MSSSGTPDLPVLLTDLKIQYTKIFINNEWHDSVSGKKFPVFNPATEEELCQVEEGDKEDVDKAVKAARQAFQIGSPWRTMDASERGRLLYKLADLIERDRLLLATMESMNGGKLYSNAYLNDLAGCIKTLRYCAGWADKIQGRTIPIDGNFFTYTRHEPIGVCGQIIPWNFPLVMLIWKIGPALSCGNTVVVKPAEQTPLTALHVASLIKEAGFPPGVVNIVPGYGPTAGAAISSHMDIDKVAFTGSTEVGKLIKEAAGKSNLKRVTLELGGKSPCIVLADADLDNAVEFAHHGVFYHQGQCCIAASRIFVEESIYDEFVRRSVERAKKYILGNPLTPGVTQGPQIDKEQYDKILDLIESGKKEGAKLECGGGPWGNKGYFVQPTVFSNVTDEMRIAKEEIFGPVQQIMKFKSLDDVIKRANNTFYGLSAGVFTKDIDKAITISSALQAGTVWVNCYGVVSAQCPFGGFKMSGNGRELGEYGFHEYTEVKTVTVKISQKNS
FBPA coupling cs = coupling enzyme interference in Giardia aldolase counter-screen. coupling enzyme system counterscreen, AmpLite Red fluorescence. AID 2472. hit rate 0.67% among 290,000. activity change, negative = inhibition, % at 58.2 µM, hits read low; in the data active = activity change below about -30%
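Counterscreen lacking aldolase: glyceraldehyde-3-phosphate coupling-enzyme reagent preincubated 10 min at RT with compound (at 57.5 uM final), then substrate/coupling system with AmpLite Red added; fluorescence read at 525/598 nm after 20 min RT.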
NPSR antag = blocks cAMP signaling of the human neuropeptide S receptor; Q6W5P4; CHO-NPSR cells, cAMP TR-FRET, antagonist mode; Potency, µM (top dose mostly 38.3 µM), for the others: at the highest dose activity change, negative = inhibition, most hits filed as inhibitors; hit rate 1% among 220,000; AID 1461; note: potency is the fitted concentration of half-maximal effect; nearly all actives have a fitted effect of over 50% in size
JMJD2E inh = JMJD2E (human) inhibition | B2RXH2 | JMJD2E catalytic domain, FDH-coupled NADH fluorescence (FDH is formaldehyde dehydrogenase) | Potency, µM (doses to about 57.1 µM), for inactives: at the top dose activity change, negative = inhibition, actives largely listed as inhibitors | hit rate 1.6% among 230,000; active = well fitted inhibition curve with a large enough effect, not every such curve was filed as active; inconclusive = small, poorly fitted or top-dose-only effect, or another doubt; inactive = no such curve, though single readings can be large or run the other way;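 note: potency is the fitted concentration of half-maximal effect; 0% = wells with enzyme and -100% = buffer wells without enzyme; nearly all actives have a fitted effect of over 50% in size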
Sfp inh = Sfp phosphopantetheinyl transferase inhibition | Biochemical Sfp PPTase activity, qHTS | Potency, µM, for inactives: largest response in the series, negative = inhibition, most hits filed as inhibitors | hit rate 3.5% among 310,000 | AID 1490;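 note: the enzyme is Sfp with the accession as filed and its product quenches rhodamine fluorescence; potency is the fitted concentration of half-maximal effect; 0% = enzyme reaction without inhibitor and -100% = no enzyme wells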
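Fluorescence-quenching assay: 15 nM Sfp-PPTase preincubated 15 min at room temperature with compound, then 5 uM rhodamine-CoA and 12.5 uM BHQ-2-labelled YbbR peptide added. Fluorescence (ex 525/em 598 nm) read at start and after 30 min; difference gives rate.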
GoLoco inh red = inhibitors of human Gai1-RGS12 GoLoco interaction (red fluorophore); P63096; Gai1:RGS12 GoLoco peptide FP, rhodamine, 10 min; Potency, µM (top dose mostly 61.6 µM), for the others: at the top dose activity, negative = inhibition, usual class: inhibitors; hit rate 0.44% among 230,000; AID 880; active = well fitted inhibition curve with a large enough effect, not every such curve was filed as active; inactive = no such curve, though single readings can be large or run the other way; note: potency is the fitted concentration of half-maximal effect; nearly all actives have a fitted effect of over 30% in size
* = called active by the depositor; ? = inconclusive; / = no result given; ! = a repeat was not active; [ ] = another dose, or the depositor's remark. Compounds with a hit are over-represented: about 8.5% of the library has one in this group of screens. Unless noted, calls come from the whole dose curve; as a rule, active = well fitted curve in the direction sought with a large enough effect; inconclusive = small, poorly fitted or top-dose-only effect, or another doubt; inactive = no such curve, though single readings can be large; an effect the other way counts as inactive or inconclusive. Unless noted, % is set by controls: 0 for no effect and ±100 for the full control effect.

SMILES	ALDH1A1 inh	FBPA coupling cs	NPSR antag	JMJD2E inh	Sfp inh	GoLoco inh red
NC(=O)c1ccccc1C[C@H](C(=O)O)N1C(=O)c2ccc(C(=O)O)cc2C1=O	/	-1	/	/	6%	/
COc1cc(/C=N/NC(=S)NCCN2CCOCC2)cc(OC)c1O	-11%	-6	2%	-5%	22µM*	3%
CC(=O)Nc1ccc(S(=O)(=O)NCCNc2ccccc2[N+](=O)[O-])cc1	4.5µM*	-3	-8%	-8%	-8%	5%
O=C(Oc1ccc(N(Cc2cccs2)C2=NS(=O)(=O)c3ccccc32)cc1)c1ccco1	28µM*	0	-23%[46.1 µM]	?	7%	8%
COC(=O)C1=C(C(=O)OC)SC(=C2C(=S)C(C)(C)N(C(=O)C(C)C)c3ccccc32)S1	-5%	-1	10µM*	-11%	?	5%
Cc1cc(O)cc(C)c1NS(=O)(=O)c1ccc2ccccc2c1	/	-4	/	/	-4%	/
Cc1sc(NC(=O)C(C)C)c(C(=O)Nc2ccccc2)c1C	-3%	0	-15%[46.1 µM]	-2%	3%	7%
CCN(CC)S(=O)(=O)c1ccc2c(c1)c(=O)c(C(=O)NCCCN(C)c1ccccc1)cn2C	4%	0	-21%[46.1 µM]	-5%	5%	-5%
COc1ccccc1N1CCN(C(c2cc3ccc(C)cc3[nH]c2=O)c2nnnn2C2CCCC2)CC1 (stereo unspecified)	25µM*	-34*	?	?	40µM*	2%
CCCCc1c(C)nc2ccccc2c1SCCC#N	7.1µM*	0	-11%	-3%	-8%	9%
COc1cc(C(=S)N2CCCC2)cc(Cl)c1OCC(=O)Nc1ccc(C)cc1C	2.5µM*	0	-16%	6%	?	12%
COc1ccc2ccc(O)c(CN(C)CC(=O)Nc3ccccc3C(F)(F)F)c2c1	/	-11	/	/	-9%	/
Cc1cc([N+](=O)[O-])nn1CC(=O)N/N=C/c1ccccc1Br	2%	1	7%	6%	16%	4%
COc1cc(OC)c2cc(-c3ccncc3)cnc2c1	?	-12	/	?	-10%	20%
CSc1nnc(N2C(=O)C(O)=C(C(=O)c3ccco3)C2c2ccc(F)cc2)s1 (stereo unspecified)	/	/	/	/	35µM*	/
COc1ccc(S(=O)(=O)NCCSc2ccc(C)cc2)cc1OC	5µM*	-2	4%[46.1 µM]	7%	-8%	-1%
COc1ccc(CCNC(=O)CN2CCCc3ccccc32)cc1OC	?	4	-9%[46.1 µM]	-1%	2%	2%
Cc1ccc(-c2csc(NC(=O)C3CCN(S(=O)(=O)c4cccs4)CC3)n2)cc1	0%	-28	4%	7%	19%	-3%
O=C(Nc1ccc(N2CCN(C(=O)c3ccco3)CC2)cc1)c1cccnc1Cl	0%	-2	4%	?	12%	2%
CCCCn1c(=O)[nH]c(=O)c2c1nc(-c1ccc(-c3ccccc3Br)o1)n2CCOC	?	-2	-20%[46.1 µM]	?	40µM*	0%
Cc1noc(C)c1CSCC(=O)N(C)CC(=O)Nc1ccc(Cl)cc1	/	/	/	/	-1%	/
CCn1c(-c2ccccc2)c[nH]c1=S	28µM*	-3	-2%[46.1 µM]	?	-23%	7%
CC(=O)Nc1ccccc1-c1nc2ccccc2nc1OCC(=O)c1ccc(Cl)cc1	17%	4	-11%[46.1 µM]	-8%	5%	1%
CCOc1ccc(S(=O)(=O)N2CCCC(C(=O)N3CCN(CC)CC3)C2)cc1Cl (stereo unspecified)	/	2	/	/	-7%	/
Nc1c(C(=O)NCc2ccco2)c2nc3ccccc3nc2n1CCc1ccccc1	?	-34*	-52%	?	50µM*	17%
SMILES	ALDH1A1 inh	FBPA coupling cs	NPSR antag	JMJD2E inh	Sfp inh	GoLoco inh red
O=C(CCN1C(=O)/C(=C/c2ccco2)SC1=S)Nc1ccc(O)cc1C(=O)O	/	0	/	/	-18%	/
S=c1[nH]nc(-c2ccc(Br)o2)n1Cc1ccccc1	1.4µM*	3	-3%[46.1 µM]	-14%	-1%	11%
CC1(C)CC(=O)C(N=Nc2ccc(OC(F)F)cc2)=C(O)C1	1.4µM*	0	-1%	-8%	13%	7%
N#C/C(=C(/O)COc1ccccc1)c1nc2ccccc2s1	9%	10	-18%	1%	9%	3%
CN(C)C(=O)CSc1nnc2sc3ccccc3n12	-7%	3	2%[46.1 µM]	1%	-2%	-1%
Cc1ccccc1Oc1ccc(NC(=O)C2CC=CCC2C(=O)O)cc1 (stereo unspecified)	2.2µM*	10	-5%	-3%	-1%	-6%
Cc1ccc(S(=O)(=O)CCC(=O)OCn2nnc3ccccc3c2=O)cc1	-5%	4	13%	4%	-1%	9%
O=C(NNc1nc(-c2ccccc2)cs1)c1cccs1	/	0	2%	?	?	7%
CC(=O)Nc1c(C(=O)N2CCOCC2)cnn1-c1ccc(C)c(C)c1	8%	6	3%[46.1 µM]	4%	6%	9%
CN1CC[n+]2c(CN3C(=O)c4ccccc4C3=O)csc21	-2%	1	9%[46.1 µM]	-9%	-3%	18µM*
CC[C@H]1C(c2cccc(Cl)c2)=NN(c2ccccc2)[C@@H]1CO	?	-6	/	/	17%	64%[88.7 µM]
O=C1NCCCN1Cc1ccc(F)cc1Cl	4.5µM*	6	-8%[46.1 µM]	12%	-4%	0%
N#C/C(=C\c1cn(-c2ccccc2)nc1-c1cc2ccccc2o1)c1nc2ccccc2[nH]1	?	-10	-18%	3%	8%	8%
Cc1noc2ncnc(N3CCCCC3)c12	32µM*	3	23%	-3%	7%	4%
COCCn1c(N/N=C(C)/C=C/c2ccccc2)nc2c1c(=O)[nH]c(=O)n2C	9%	-4	25%	?	40µM*	13%
O=C(Nc1cccc(Cl)c1Cl)Nn1cnnc1	/	3	/	/	-2%	/
COC(=O)c1sc2nc3c(cc2c1N)C(=O)CC(C)(C)C3	0.89µM*	2	1%[46.1 µM]	2%	18%	-1%
N/C(=N\OC(=O)CCCCCN1C(=O)c2ccccc2C1=O)c1ccccc1	?	1	-18%[46.1 µM]	-7%	7%	-5%
CCCCCCC1(C)NC(=S)N(c2ccccc2)N1 (stereo unspecified)	?	-1	-20%	?	?	6%
COc1ccc(-c2coc3cc(O)cc(O)c3c2=O)cc1	-3%	1	-47%	?	50µM*!	7%
O=C(NNc1nc(-c2ccc(F)cc2)cs1)c1ccccc1	?	3	-7%	?	50µM*	4%
O=C(NCc1ccco1)c1ccc2c(=O)n(CC3CCCO3)c(=S)[nH]c2c1 (stereo unspecified)	3.2µM*	0	-18%[46.1 µM]	1%	-12%	1%
